PubChem BioAssay (NCATS)
Inconclusive results are not listed. Active and inactive are the calls of the source. Unless noted, the call rests on the fitted dose curve; in most records, active means well fitted curve in the direction sought with a large enough effect; inconclusive means small, poorly fitted or top-dose-only effect, or another doubt; inactive means no such curve, though single readings can be large; an effect the other way counts as inactive or inconclusive.

Assays:
[1] = molecular target: T1, Hexokinase-4 (Homo sapiens) + Glucokinase regulatory protein (Homo sapiens) (UniProt P35557+Q14397); test: qHTS assay for inhibitors of recombinant human GCK-GKRP interaction: Diaphorase-coupled assay (AID 743205)
Summary of the method: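 Signal derives from resorufin generated by diaphorase, linked to GCK turnover of glucose (5 mM) and ATP (0.4 mM). Enzyme complex was added after a 20-minute compound preincubation and monitored for 30 minutes.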

[2] = molecular target: T1, Hexokinase-4 (Homo sapiens) + Glucokinase regulatory protein (Homo sapiens); test: qHTS assay for inhibitors of recombinant human GCK-GKRP interaction: ADP-Glo assay (AID 743206);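 further: plate controls were DMSO plus enzyme for no effect and no enzyme for full effect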
Summary of the method: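 GST-GCK and FLAG-GKRP (15 nM each in the dispensed mix, with 2 uM S6P) react with 0.4 mM ATP and 5 mM glucose (final) in Hepes pH 7.6 for 60 min at room temperature. ADP is measured by ADP-Glo luminescence.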

[3] = molecular target: T1, Hexokinase-4 (Homo sapiens) + Glucokinase regulatory protein (Homo sapiens); test: qHTS assay for inhibitors of recombinant human GCK-GKRP interaction: HTRF assay (AID 743207);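 further: 0% = DMSO with GCK present and -100% = DMSO wells lacking GCK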
Summary of the method: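 Titration screening format: recombinant GST-GCK and FLAG-GKRP at 5 nM, S6P at 2 uM, labelled anti-tag antibodies, 60 min at RT, dual-wavelength HTRF readout.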

[4] = qHTS profiling of the MIPE4 collection as inhibitors of Plasmodium falciparum (3D7) proliferation (AID 743344; call rule not given here;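 further: scaled between DMSO vehicle wells and 0.29 µM artemisinin as full inhibition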); conditions: P. falciparum 3D7 in erythrocytes, SYBR Green DNA fluorescence, 72 h; at 28.5 µM (top of the series) unless noted
Summary of the method: (§1)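 Erythrocytes infected with P. falciparum (0.3% parasitemia, 2.5% hematocrit) incubated with compounds 72 h at 37 C, 5% CO2. Lysis with saponin/Triton buffer containing SYBR Green I, overnight at room temperature in the dark; DNA fluorescence (485/535 nm) normalised to 0.29 uM artemisinin and DMSO.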

[5] = qHTS profiling of the MIPE4 collection as inhibitors of Plasmodium falciparum (DD2) proliferation (AID 743345; call rule not given here); conditions: P. falciparum Dd2 in erythrocytes, SYBR Green DNA, 72 h; at 28.5 µM (top of the series) unless noted
Summary of the method: as §1

[6] = qHTS profiling of the MIPE4 collection as inhibitors of Plasmodium falciparum (DD2) proliferation (Rep 2) (AID 743346; call rule not given here); conditions: P. falciparum Dd2 in erythrocytes, SYBR Green DNA, 72 h; at 28.5 µM (top of the series) unless noted
Summary of the method: as §1

[7] = High-throughput drug toxicity screening in the BPDCN cell line Gen2.2 (AID 1224824; call rule not given here;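 further: cells exposed to compounds for 48 h before reading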); conditions: Gen2.2 BPDCN cells; at 45.8 µM (top of the series) unless noted
Summary of the method: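 Readout is ATP luminescence from Gen2.2 cells after two days of drug exposure in serum-containing medium at 37 °C. Values express percent activity, with vehicle defining full signal and 9.2 uM bortezomib defining zero.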

[8] = High-throughput drug toxicity screening in the BPDCN cell line Cal-1 (AID 1224825; call rule not given here); conditions: Cal-1 BPDCN cell viability, qHTS; at 45.8 µM (top of the series) unless noted
Summary of the method: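 500 Cal-1 cells/well, RPMI + glutamine + 10% FBS (phenol red-free); cpd added by pin tool; 48 h, 37C, 5% CO2; CTG 15 min RT, lumi read. Normalised: DMSO 100%, bortezomib 9.2 uM 0%.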

[9] = qHTS assay for measurement of the activity of small molecule inhibitors on Zika virus induced Caspase-3 activity in human iPSC derived neural progenitor cells (hNPCs) (AID 1224857); further: % of control where 0% means no effect; nearly all actives have a fitted effect of over 65% in size
Summary of the method: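 Zika virus (2 FFU/cell) infection of human iPSC-derived NPCs, 6 h, following 1 h compound preincubation. Read-out: Caspase-Glo 3/7 luminescence.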

[10] = qHTS assay for measurement of the activity of small molecule inhibitors on Zika virus induced Caspase-3 activity in human astrocytoma cells (AID 1224859);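 further: plate controls were ZIKV-infected untreated cells for no effect and uninfected cells for full effect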
Summary of the method: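 Caspase activation in ZIKV-infected SNB-19 cells (2 FFU/cell, 6 h) measured by Caspase-Glo 3/7 luminescence after 30 min RT; compound pre-incubated 1 h; normalised to uninfected and infected controls.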

[11] = qHTS Screen of the MIPE 4.0 Collection Against Ewings Sarcoma (RDES) (AID 1259252); further: nearly all actives have a fitted effect of over 35% in size; further: potency means the concentration at half of the fitted maximal effect
Summary of the method: (§2)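 CellTiter-Glo luminescence after 48 h compound exposure (titration) gave viability; percent activity used DMSO-treated cells as no inhibition and medium-only wells as full inhibition. Cells grown in RPMI/5% FBS, dosed 4 h post-seeding.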

[12] = qHTS Screen of the MIPE 4.0 Collection Against Ewings Sarcoma (TC71) (AID 1259253); further: nearly all actives have a fitted effect of over 40% in size; further: potency means the concentration at half of the fitted maximal effect
Summary of the method: as §2

[13] = qHTS Screen of the MIPE 4.0 Collection Against Ewings Sarcoma (EW8) (AID 1259255); further: nearly all actives have a fitted effect of over 35% in size; further: potency means the concentration at half of the fitted maximal effect;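 on viability: 100% = DMSO-treated cells and 0% = medium-only wells without cells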
Summary of the method: as §2

[14] = qHTS Screen of the MIPE 4.0 Collection Against Ewings Sarcoma (TC32) (AID 1259256); further: nearly all actives have a fitted effect of over 45% in size; further: potency means the concentration at half of the fitted maximal effect
Summary of the method: as §2

[15] = qHTS profiling for inhibitors of Plasmodium falciparum (3D7) proliferation (AID 743322; call rule not given here;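 further: infected erythrocytes exposed to compound for 72 h before lysis; 100% = DMSO vehicle wells and 0% = 0.29 µM artemisinin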); conditions: P. falciparum 3D7 proliferation; at 28.7 µM (top of the series)
Summary of the method: as §1

[16] = qHTS profiling for inhibitors of Plasmodium falciparum (DD2) proliferation (AID 743323; call rule not given here); conditions: lower = more inhibition; at 28.7 µM (top of the series)
Summary of the method: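 1536-well qHTS; infected RBCs 0.3% parasitemia/2.5% Hct final; cpd 72 h 37 C 5% CO2; lysis buffer + SYBR Green I, o/n RT dark; FI 485/535; norm. to 0.29 uM artemisinin and DMSO, plate-stack corrected.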

[17] = qHTS profiling for inhibitors of Plasmodium falciparum (HB3) proliferation (AID 743324); conditions: Plasmodium falciparum HB3 blood-stage proliferation; at 28.7 µM (top of the series);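 further: 100% = DMSO vehicle wells and 0% = artemisinin-treated control wells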
Summary of the method: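 P. falciparum HB3 grown in erythrocytes (0.3% parasitemia, 2.5% hematocrit final) with compound for 72 h at 37 C, 5% CO2. Parasite DNA detected by SYBR Green after saponin/triton lysis overnight; normalized to 0.29 uM artemisinin and DMSO.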

[18] = qHTS profiling of the MIPE4 collection as inhibitors of Plasmodium falciparum (HB3) proliferation (AID 743347; call rule not given here;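 further: plate controls were DMSO vehicle wells for no effect and artemisinin wells for full effect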); conditions: P. falciparum HB3 in erythrocytes, SYBR Green DNA, 72 h; at 28.5 µM (top of the series) unless noted
Summary of the method: as §1

[19] = qHTS assay for cell viability of the p53RE-bla HCT-116 cell line (AID 743292); further: on the % scale 0 is the no-effect control and ±100 the full control effect; nearly all actives have a fitted effect of over 55% in size
Summary of the method: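 CellSensor p53RE-bla HCT-116 cells, 4,000/well, preincubated 5 h at 37 C, then exposed to compounds in DMSO for 16 h at 37 C. Viability read as CellTiter-Glo luminescence (intracellular ATP) after 30 min at room temperature.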

T1 sequence (P35557 whole entry, looked up): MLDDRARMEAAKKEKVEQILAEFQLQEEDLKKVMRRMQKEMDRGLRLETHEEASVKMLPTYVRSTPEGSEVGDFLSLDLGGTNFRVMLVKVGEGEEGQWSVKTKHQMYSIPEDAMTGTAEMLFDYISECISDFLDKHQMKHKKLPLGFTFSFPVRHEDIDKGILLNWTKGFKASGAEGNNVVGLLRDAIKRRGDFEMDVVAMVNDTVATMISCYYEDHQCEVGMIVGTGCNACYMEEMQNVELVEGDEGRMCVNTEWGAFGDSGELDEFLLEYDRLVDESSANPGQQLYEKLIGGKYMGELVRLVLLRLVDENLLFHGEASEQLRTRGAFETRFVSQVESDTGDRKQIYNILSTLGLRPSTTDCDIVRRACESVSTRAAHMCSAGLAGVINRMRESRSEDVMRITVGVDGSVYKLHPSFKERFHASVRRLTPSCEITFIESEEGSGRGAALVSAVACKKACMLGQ
T1 sequence (Q14397 whole entry, looked up): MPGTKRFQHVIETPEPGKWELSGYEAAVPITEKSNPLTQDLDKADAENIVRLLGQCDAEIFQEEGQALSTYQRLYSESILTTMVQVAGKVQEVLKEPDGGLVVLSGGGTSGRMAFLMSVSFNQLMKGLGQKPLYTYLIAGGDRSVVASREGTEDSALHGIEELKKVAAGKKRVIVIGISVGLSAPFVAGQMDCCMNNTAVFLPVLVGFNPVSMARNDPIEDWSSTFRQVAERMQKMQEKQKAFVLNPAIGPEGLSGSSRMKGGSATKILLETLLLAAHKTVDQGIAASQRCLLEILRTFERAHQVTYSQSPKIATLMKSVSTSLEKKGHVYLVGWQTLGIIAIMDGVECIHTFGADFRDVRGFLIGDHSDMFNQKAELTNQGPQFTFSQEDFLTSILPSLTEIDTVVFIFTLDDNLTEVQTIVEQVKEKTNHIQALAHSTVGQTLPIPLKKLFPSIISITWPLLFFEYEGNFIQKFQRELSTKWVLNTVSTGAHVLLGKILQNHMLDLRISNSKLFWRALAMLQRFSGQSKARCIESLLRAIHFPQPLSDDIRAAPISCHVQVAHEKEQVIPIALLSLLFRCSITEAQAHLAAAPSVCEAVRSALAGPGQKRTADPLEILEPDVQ

Row | SMILES | outcome [1] | outcome [2] | outcome [3] | parasite growth, % of DMSO control [4] | parasite growth remaining, % of DMSO control (lower = more inhibition) [5] | parasite growth, % of control (lower = inhibition) [6] | cell viability, % of control (lower = more cytotoxic) [7] | viability (% of control) [8] | Potency [9] | Potency [10] | Potency [11] | Potency [12] | Potency [13] | Potency [14] | remaining parasite growth % (stronger effect = lower value) [15] [%] | activity, percent of control [16] [%] | remaining proliferation (% of control), lower = more inhibition [17] [%] | growth, % of control [18] | outcome [19]
1 | COc1ccc2cc([S+]([O-])Cc3ncc(C)c(OC)c3C)nc2c1 | inactive | inactive | inactive | 32.2% | 87.1% | 61.5% | 70.5% | 107% | inactive | inactive | inactive | inactive | inactive | inactive |  |  |  |  | 
2 | CC(=O)N[C@H]1[C@@H]([C@H](O)[C@H](O)CO)OC(C(=O)O)=C[C@@H]1N=C(N)N |  |  |  |  |  |  | 114% | 124% | inactive | inactive | inactive | inactive | inactive | inactive |  |  |  |  | 
3 | O=C(CN1C(=O)C2(CCCC2)NC[C@H]1c1cc(F)cc(F)c1)Nc1ccc2c(c1)C[C@@]1(C2)C(=O)Nc2ncccc21 |  |  |  | 26% | 86.9% | 26.1% | 124% | 107% | inactive | inactive | inactive | inactive | inactive | inactive |  |  |  |  | 
4 | CC(=O)O[C@H]1C[C@@H]2CC[C@H]3[C@H]4C[C@H]([N+]5(C)CCCCC5)[C@@H](OC(C)=O)[C@@]4(C)CC[C@@H]3[C@@]2(C)C[C@H]1[N+]1(C)CCCCC1 |  |  |  |  |  |  | 232% | 120% | inactive | inactive | 1320 nM (active) | 1050 nM (active) | 2640 nM (active) | 2350 nM (active) |  |  |  |  | 
5 | CC(C)OC(=O)[C@H](C)N[P@](=O)(OC[C@H]1O[C@@H](n2ccc(=O)[nH]c2=O)[C@](C)(F)[C@H]1O)Oc1ccccc1 |  |  |  |  |  |  | 128% | 88.9% | inactive | inactive | inactive | inactive | inactive | inactive |  |  |  |  | 
6 | NC(=O)c1ncn([C@@H]2O[C@H](CO)[C@@H](O)[C@@H]2O)c1N |  |  |  | 96.5% | 91.5% | 95.2% | 191% | 112% | inactive | inactive | inactive | inactive | inactive | inactive | 94.2 | 92.4 | 92.9 | 68.2% | 
7 | CC(C=CC1=C(C)CCCC1(C)C)=CC=CC(C)=CC(=O)Nc1ccc(O)cc1 |  |  |  | 4.7% [at 57.5 µM] | 6.69% [at 57.5 µM] | 18.5% [at 57.5 µM] | 5.64% [at 92.2 µM] | 4.87% [at 92.2 µM] | inactive | inactive | 2410 nM (active) | 5400 nM (active) | 4290 nM (active) | 12100 nM (active) |  |  |  | 7.5% [at 57.5 µM] | inactive
